We go through four sequences from publication PMC7862700, “An all-to-all approach to the identification of sequence-specific readers for epigenetic DNA modifications on cytosine”.

Holding throughout (experiment): DAPPL (digital affinity profiling via proximity ligation, sequencing); 10 mM Tris-HCl pH 7.5, 50 mM NaCl, 1 mM DTT, 4% glycerol, room temperature, 30 min; GST-TFs on glutathione beads, 16-mer random dsDNA library, 0.1% formaldehyde crosslink after washing; high values mean tight binding
Holding throughout (conditions): protein: recombinant; tags: N-terminal GST; dsDNA, one strand shown

One assay addresses T1, GABPA (Homo sapiens, UniProt Q06546 1-454).
T1 sequence: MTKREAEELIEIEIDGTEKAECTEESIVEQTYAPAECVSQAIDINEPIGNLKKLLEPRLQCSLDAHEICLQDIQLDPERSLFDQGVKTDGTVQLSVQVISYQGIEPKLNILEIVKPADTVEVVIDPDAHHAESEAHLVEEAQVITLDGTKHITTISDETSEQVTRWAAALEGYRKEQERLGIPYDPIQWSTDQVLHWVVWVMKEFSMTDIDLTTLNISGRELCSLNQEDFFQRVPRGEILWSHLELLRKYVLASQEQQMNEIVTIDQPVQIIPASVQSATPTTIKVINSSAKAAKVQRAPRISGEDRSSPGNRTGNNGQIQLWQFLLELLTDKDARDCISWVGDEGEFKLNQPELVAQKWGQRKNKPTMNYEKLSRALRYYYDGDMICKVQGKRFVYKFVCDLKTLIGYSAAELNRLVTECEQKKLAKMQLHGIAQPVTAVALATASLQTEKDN
Summed up:
(§1)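 Human transcription factors were made in yeast as GST fusions, captured on glutathione beads and barcoded with DNA. With a tag-only sample included, the pool was incubated with 200 nmole of a random double-stranded 16-mer DNA library in Tris/NaCl/DTT/glycerol buffer at room temperature for 30 min, then crosslinked with 0.1% formaldehyde after washing, ligated by proximity, amplified and sequenced. For binding signal, each hexamer's read frequency for a factor is divided by its frequency for the tag-only sample.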

The target of another assay is ELF1 (Homo sapiens, UniProt P32519 1-619). Summed up:
as §1

In a further assay the target is T2, EHF (Homo sapiens, UniProt Q9NZC4 1-300).
T2 sequence: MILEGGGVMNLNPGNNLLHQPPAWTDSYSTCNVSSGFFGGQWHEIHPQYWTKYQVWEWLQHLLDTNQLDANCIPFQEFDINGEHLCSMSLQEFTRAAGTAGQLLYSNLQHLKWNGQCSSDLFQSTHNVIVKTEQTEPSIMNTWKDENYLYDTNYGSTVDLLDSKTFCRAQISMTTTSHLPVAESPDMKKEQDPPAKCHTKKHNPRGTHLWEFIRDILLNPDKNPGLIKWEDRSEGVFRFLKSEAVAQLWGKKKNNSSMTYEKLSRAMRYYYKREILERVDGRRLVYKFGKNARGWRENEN
Summed up: as §1

A further assay addresses SPIB (Homo sapiens, UniProt Q01892 1-262). A digest of the protocol: as §1
The next assay addresses T3, SPIC (Homo sapiens, UniProt Q8N5J4 1-248).
T3 sequence: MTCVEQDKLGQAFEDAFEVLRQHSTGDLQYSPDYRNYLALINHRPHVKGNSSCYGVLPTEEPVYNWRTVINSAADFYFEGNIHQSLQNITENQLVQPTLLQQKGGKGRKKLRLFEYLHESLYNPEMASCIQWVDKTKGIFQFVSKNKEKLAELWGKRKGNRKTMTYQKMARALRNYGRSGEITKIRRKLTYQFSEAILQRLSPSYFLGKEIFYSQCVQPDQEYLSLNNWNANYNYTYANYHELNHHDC
A digest of the protocol:
as §1

In another assay the target is ELF4 (Homo sapiens, UniProt Q99607 1-663). Summed up:
as §1

The target in the next assay is T4, ETV2 (Homo sapiens, UniProt O00321 1-342).
T4 sequence: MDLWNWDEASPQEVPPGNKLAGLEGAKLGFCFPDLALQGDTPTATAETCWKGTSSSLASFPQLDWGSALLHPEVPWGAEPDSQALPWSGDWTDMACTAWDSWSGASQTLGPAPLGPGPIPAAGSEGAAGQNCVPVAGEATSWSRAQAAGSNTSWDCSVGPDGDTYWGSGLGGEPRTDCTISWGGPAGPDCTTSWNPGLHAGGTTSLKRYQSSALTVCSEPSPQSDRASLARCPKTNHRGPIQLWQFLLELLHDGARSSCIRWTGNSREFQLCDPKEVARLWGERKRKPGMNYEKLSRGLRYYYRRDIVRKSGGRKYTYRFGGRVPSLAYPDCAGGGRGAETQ
A digest of the protocol:
as §1

Another assay concerns the target T5, ELF3 (Homo sapiens, UniProt P78545 1-371).
T5 sequence: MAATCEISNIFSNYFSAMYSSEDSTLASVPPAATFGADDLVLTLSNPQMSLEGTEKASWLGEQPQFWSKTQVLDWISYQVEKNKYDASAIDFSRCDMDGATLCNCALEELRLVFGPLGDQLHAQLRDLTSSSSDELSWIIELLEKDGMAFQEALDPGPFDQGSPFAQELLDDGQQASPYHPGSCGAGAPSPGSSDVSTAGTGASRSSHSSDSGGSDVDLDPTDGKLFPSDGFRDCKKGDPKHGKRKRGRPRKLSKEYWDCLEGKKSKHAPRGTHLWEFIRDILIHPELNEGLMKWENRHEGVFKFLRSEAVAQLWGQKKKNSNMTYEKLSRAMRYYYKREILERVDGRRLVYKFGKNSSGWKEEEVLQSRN
A digest of the protocol:
as §1

For a further assay, the target named is ETV1 (Homo sapiens, UniProt P50549 1-477). Summed up:
as §1

A further assay addresses T6, ERF (Homo sapiens, UniProt P50548 1-548).
T6 sequence: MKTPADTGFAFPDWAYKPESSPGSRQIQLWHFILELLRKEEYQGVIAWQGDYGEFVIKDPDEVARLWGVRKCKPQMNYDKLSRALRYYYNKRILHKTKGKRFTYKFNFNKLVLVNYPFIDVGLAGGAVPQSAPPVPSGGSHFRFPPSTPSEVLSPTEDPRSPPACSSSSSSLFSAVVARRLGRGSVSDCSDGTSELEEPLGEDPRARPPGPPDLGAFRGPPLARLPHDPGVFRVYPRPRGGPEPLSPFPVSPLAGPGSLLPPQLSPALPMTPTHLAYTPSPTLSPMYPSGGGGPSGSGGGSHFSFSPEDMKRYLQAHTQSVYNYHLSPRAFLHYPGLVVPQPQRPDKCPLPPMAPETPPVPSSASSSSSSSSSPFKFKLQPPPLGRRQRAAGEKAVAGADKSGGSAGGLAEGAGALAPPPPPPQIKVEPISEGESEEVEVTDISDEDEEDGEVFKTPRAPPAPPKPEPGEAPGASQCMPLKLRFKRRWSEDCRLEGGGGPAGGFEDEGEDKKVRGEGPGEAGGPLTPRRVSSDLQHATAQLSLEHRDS
Summed up:
as §1

The next assay addresses T7, ETV3L (Homo sapiens, UniProt Q6ZN32 1-361).
T7 sequence: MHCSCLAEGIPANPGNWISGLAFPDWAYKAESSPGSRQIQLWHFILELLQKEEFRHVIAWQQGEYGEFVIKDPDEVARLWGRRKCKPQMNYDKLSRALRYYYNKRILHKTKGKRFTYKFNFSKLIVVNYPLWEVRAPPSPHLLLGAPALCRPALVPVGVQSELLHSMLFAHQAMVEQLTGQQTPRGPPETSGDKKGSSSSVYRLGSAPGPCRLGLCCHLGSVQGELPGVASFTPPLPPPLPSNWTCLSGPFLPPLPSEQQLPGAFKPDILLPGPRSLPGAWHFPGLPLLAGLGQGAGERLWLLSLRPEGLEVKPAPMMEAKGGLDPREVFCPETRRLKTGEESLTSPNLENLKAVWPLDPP
A digest of the protocol:
as §1

The next assay deals with T8, ETS2 (Homo sapiens, UniProt P15036 1-469).
T8 sequence: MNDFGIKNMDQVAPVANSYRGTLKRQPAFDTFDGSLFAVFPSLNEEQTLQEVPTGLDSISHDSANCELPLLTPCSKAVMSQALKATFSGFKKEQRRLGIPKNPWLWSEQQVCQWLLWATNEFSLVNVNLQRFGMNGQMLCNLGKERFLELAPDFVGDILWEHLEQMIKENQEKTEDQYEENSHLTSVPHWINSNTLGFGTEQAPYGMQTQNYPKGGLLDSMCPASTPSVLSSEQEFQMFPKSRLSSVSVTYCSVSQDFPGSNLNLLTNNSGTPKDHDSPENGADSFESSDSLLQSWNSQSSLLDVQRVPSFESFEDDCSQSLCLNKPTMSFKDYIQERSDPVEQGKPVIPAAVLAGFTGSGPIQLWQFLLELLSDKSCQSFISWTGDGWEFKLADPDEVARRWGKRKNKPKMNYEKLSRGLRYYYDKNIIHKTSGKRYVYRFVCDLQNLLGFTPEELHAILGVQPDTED
Summed up:
as §1

The next assay concerns the target T9, ETV3 (Homo sapiens, UniProt P41162-2 1-143).
T9 sequence: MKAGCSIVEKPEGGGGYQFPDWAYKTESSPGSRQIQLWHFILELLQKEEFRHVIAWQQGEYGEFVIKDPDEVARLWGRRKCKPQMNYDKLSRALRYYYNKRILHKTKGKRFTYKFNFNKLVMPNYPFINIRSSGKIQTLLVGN
A digest of the protocol:
as §1

Chain of ELF4 (Q99607 whole entry): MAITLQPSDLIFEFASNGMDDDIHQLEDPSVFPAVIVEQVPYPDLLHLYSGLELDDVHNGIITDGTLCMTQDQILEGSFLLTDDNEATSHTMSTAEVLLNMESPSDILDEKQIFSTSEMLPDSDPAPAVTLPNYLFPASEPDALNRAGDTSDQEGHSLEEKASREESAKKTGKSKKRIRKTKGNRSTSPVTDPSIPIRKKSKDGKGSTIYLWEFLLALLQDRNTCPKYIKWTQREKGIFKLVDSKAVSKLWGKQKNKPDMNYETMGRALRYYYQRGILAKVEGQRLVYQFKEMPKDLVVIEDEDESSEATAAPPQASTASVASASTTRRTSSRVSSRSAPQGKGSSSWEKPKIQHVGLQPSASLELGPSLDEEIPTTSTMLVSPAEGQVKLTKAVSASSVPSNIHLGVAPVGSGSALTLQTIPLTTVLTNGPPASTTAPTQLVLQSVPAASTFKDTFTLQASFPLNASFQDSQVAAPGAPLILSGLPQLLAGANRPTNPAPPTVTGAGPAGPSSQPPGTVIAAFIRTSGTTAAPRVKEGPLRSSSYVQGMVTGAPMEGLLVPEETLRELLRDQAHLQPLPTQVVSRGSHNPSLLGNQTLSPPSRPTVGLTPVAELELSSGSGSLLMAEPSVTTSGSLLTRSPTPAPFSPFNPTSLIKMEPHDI
Chain of ELF1 (P32519 whole entry): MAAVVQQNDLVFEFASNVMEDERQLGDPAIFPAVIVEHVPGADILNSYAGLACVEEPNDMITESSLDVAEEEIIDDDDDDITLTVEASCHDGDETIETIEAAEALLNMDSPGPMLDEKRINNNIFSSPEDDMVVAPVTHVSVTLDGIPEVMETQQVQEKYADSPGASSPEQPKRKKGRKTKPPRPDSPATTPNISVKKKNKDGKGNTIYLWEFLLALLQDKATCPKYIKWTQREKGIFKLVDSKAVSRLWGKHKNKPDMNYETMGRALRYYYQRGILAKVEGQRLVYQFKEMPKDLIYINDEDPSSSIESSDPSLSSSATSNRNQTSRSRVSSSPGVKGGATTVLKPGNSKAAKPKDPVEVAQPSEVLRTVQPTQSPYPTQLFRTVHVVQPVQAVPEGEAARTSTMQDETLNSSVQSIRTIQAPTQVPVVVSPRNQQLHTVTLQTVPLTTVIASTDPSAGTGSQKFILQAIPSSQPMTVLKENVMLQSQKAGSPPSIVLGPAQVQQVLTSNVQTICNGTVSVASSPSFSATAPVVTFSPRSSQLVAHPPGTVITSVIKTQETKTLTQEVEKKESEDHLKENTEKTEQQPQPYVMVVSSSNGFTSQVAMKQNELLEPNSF
Chain of SPIB (Q01892 whole entry): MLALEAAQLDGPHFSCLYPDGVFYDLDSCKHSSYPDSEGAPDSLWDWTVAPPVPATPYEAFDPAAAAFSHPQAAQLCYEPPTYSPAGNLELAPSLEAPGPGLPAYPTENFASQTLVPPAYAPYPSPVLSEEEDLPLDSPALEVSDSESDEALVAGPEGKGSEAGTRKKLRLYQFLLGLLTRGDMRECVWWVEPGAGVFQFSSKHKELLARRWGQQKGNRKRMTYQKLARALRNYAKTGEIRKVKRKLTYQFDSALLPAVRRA
Chain of ETV1 (P50549 whole entry): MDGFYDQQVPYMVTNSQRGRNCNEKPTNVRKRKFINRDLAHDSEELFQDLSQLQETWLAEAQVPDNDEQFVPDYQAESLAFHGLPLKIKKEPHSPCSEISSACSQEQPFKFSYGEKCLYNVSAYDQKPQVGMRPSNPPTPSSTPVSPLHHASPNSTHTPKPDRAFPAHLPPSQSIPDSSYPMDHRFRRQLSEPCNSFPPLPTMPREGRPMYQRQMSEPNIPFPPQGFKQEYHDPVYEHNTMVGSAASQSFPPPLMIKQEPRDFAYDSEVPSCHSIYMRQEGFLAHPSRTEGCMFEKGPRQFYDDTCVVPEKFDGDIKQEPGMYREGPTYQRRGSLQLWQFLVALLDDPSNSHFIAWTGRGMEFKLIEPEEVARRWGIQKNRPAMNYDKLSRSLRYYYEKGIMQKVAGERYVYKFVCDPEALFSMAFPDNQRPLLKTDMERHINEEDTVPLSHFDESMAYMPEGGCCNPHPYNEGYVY

On to CAGCTC, for which the binding signal with GABPA was 1.01 fold enrichment (6-mer frequency, TF over GST control); with ELF1, 1.06 fold enrichment (6-mer frequency, TF over GST control); with EHF it was 1.01 fold enrichment (6-mer frequency, TF over GST control); with SPIB, 1.01 fold enrichment (6-mer frequency, TF over GST control); with SPIC, 1.06 fold enrichment (6-mer frequency, TF over GST control); with ELF4 it was 1.05 fold enrichment (6-mer frequency, TF over GST control). Further, the binding signal is 1.02 fold enrichment (6-mer frequency, TF over GST control) in the assay with ETV2; 1.04 fold enrichment (6-mer frequency, TF over GST control) with ELF3; 1.08 fold enrichment (6-mer frequency, TF over GST control) with ETV1; 1.05 fold enrichment (6-mer frequency, TF over GST control) with ERF; 1.11 fold enrichment (6-mer frequency, TF over GST control) with ETV3L; 1.06 fold enrichment (6-mer frequency, TF over GST control) with ETS2. In addition, in the assay with ETV3, the binding signal is 1 fold enrichment (6-mer frequency, TF over GST control).

With ACGCCA, the binding signal with SPIC is 1 fold enrichment (6-mer frequency, TF over GST control).

Regarding ATTGTG, the binding signal in the assay with SPIC is 1.07 fold enrichment (6-mer frequency, TF over GST control); with ELF4, 1 fold enrichment (6-mer frequency, TF over GST control); with ERF, 1.06 fold enrichment (6-mer frequency, TF over GST control).

For the sequence CAATCG, the binding signal with SPIC is 1.03 fold enrichment (6-mer frequency, TF over GST control).
